# PubChem BioAssay AID1220 (Sanford-Burnham Center for Chemical Genomics, 2008)
# Screen size: about 190,000 compounds; about 1,300 (0.68%) were called active. The full list was thinned out, with actives kept by preference. A number with no mark means an inactive call. Rule as the data show it: active = inhibition above about 50%; inactive = the rest.
# Molecular target: Mannose-6-phosphate isomerase (Homo sapiens) (UniProt P34949)
# Test: human PMI inhibitors, high substrate, primary screen, biochemical, fluorescence intensity, high mannose 6-phosphate (AID 1220)
# Settings: recombinant PMI enzyme, coupled fluorescence intensity; at 20 µM; active compounds read high
# Chain of Mannose-6-phosphate isomerase (Homo sapiens) (P34949 whole entry, looked up): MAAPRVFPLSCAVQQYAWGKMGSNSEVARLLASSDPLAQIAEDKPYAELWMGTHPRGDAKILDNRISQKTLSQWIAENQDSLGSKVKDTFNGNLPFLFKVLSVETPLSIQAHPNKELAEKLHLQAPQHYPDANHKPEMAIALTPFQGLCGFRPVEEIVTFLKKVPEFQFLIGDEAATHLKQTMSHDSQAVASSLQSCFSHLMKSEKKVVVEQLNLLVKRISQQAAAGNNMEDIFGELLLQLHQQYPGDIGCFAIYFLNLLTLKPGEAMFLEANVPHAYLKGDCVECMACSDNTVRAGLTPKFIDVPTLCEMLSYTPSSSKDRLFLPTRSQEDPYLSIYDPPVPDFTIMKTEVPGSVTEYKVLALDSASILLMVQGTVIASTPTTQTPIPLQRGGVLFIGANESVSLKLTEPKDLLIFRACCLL
row,Compound,inhibition
1,CCOC(=O)C1CCN(C(C)=C2C(=O)c3ccccc3C2=O)CC1,-9.2%
2,COc1ccc(CC(NC(C)=O)C(=O)NC2CCN(S(=O)(=O)c3ccccc3)CC2)cc1OC (stereo not given),4.4%
3,CC(=O)c1ccc(N2CCN(c3ccc(C(N)=O)cc3[N+](=O)[O-])CC2)cc1,-10.4%
4,COc1ccccc1NC(=O)c1ccc(-c2ccc(Br)cc2)o1,7.4%
5,N#Cc1ccccc1S(=O)(=O)N1CCN(CC(O)c2ccccc2)CC1 (stereo not given),-12.7%
6,CC1CCCCC1NC(=O)CO/N=C/c1ccccc1OC(F)F (stereo not given),5.8%
7,Fc1ccc(NC(=S)N2CCn3cccc3C2c2cccnc2)cc1 (stereo not given),1%
8,COc1ccc(Cn2cc(C(=O)c3ccccc3)c(=O)c3cc(OC)ccc32)cc1,15.1%
9,Cc1ccc(NC(=O)CSc2nc(N)c(-c3ccccc3)c(=O)[nH]2)cc1Cl,-0.7%
10,Cc1cccc(N2C(=O)c3cccc(Oc4ccc(Cl)cc4)c3C2=O)c1,13.8%
11,CNCC(C)COc1ccccc1OCc1ccccc1 (stereo not given),-5.2%
12,N#CC1=C(N)N(c2ccccc2)C2=C(C(=O)CCC2)C1c1ccccc1 (stereo not given),51.2% (active)
13,CN1CCN(Cc2c(O)ccc3c(-c4ccccc4)cc(=O)oc23)CC1,1.7%
14,CCC(=O)Nc1ccc(NC(=S)NC(=O)Cc2ccccc2)cc1,6%
15,O=[N+]([O-])c1cc(CN2CCCC2)c2cccnc2c1O,44.4%
16,COc1ccc(-c2ccc(/C=N/N3C(=O)C4C5C=CC(C6CC56)C4C3=O)o2)c([N+](=O)[O-])c1 (stereo not given),42.2%
17,CC1=CC(C)(C)Nc2ccccc21,23.6%
18,COC(=O)c1cc(S(=O)(=O)n2nc(C)c(Br)c2C)c(Cl)cc1Cl,-5%
19,CCOc1ccc(S(=O)(=O)Nc2ccc(O)c(Sc3ncn[nH]3)c2)cc1,2.5%
20,COc1ccccc1NC(=O)C/C(N)=N/O,-9.6%
21,COc1cc(NC(=O)CSc2c3c(nc4ccccc24)CCC3)cc(OC)c1OC,-3.7%
22,CCOc1ccc(NC(=O)c2ccc(NC(=S)NC3CC3)cc2)cc1,12.4%
23,Cc1nn(Cc2ccccc2)c(C)c1NC(=O)CCCn1nc(C)c([N+](=O)[O-])c1C,-2.1%
24,CCOc1ccc(C(Nc2cccnc2)c2cc(Cl)c3cccnc3c2O)cc1 (stereo not given),66% (active)

row,Compound,inhibition
1,O=C(CCl)Nc1cc(S(=O)(=O)N2CCCCCC2)ccc1Cl,4.5%
2,COCCn1c(N)c(C(=O)NCc2cccs2)c2nc3ccccc3nc21,62.5% (active)
3,CSc1sc(C)cc1C1C(C#N)=C(N)N(c2cccnc2)C2=C1C(=O)CCC2 (stereo not given),13.3%
4,O=C(NCc1ccco1)C1Cc2ccccc2CN1C(=O)c1ccco1 (stereo not given),-0.2%
5,CN=c1scc(-c2ccccc2F)n1/N=C/c1ccc[nH]1,-2.3%
6,Cc1[nH]n(-c2ccccc2)c(=O)c1C(c1ccccc1C(=O)O)c1c(C)[nH]n(-c2ccccc2)c1=O,-21.9%
7,Cc1cc(NC(=O)c2ccco2)ncc1NC(=O)CCc1ccccc1,34.9%
8,CN(C)S(=O)(=O)c1cc(NC(=O)Cn2ccsc2=N)ccc1Cl,-0.6%
9,C#CCNC(=O)C1=C[C@@H](c2ccc(C(F)(F)F)cc2)C[C@@H](OCCCCO)O1,38.5%
10,S=c1[nH]ncc2ccccc12,-67.9%
11,CCCn1c(SCc2ccccn2)nc2c1c(=O)n(C)c(=O)n2C,4.6%
12,COc1ccc(C(=O)Nc2ccc3c(c2)OCCO3)cc1,-6.5%
13,O=C(NCc1ccco1)Nc1ccccc1Cl,5.5%
14,CCC(=O)Nc1cc(C(C)C)c(O)cc1C,-2.4%
15,CCN(Cc1ccccc1)C(=O)Cn1cc2c(n1)CCCC2,10.5%
16,CC(=O)Nc1ccc(NC(=O)Cn2c(=O)n(-c3ccc(F)cc3)c(=O)c3oc4ccccc4c32)cc1,-9.8%
17,CCOc1cc(N2CCOCC2)c(OCC)cc1NC(=O)C1CCCC1,-1%
18,CC1(C)Oc2ccc(C(=O)N3CCCCC3)cc2N(CC(=O)NCc2ccccc2)C1=O,107% (active)
19,CCCCC/C=N\NC(=O)Cc1ccc([N+](=O)[O-])cc1,-6.9%
20,O=C(Nc1ccc2c(c1)OCO2)Nc1ccc2c(c1)OCO2,15.8%
21,Cc1cc(N2CCOCC2)nc2ccc(NC(=S)N3CCN(Cc4ccccc4)CC3)cc12,35.3%
22,CC(C)C(c1nnnn1Cc1ccc(F)cc1)N1CCN(c2ccc(O)cc2)CC1 (stereo not given),66.2% (active)
23,CCOc1ccccc1N(CC(=O)NC1CCCCC1)C(=O)c1nsc(Cl)c1Cl,8.5%
24,Nc1[nH]ncc1-c1ccc(Cl)cc1,-1.5%

row,Compound,inhibition
1,Cc1c(C(=O)NCC2CCCO2)oc2ccc3c(c12)C(=O)CC(C)(C)O3 (stereo not given),7.4%
2,O=C(Cn1c(NCCCO)nc2ccccc21)c1cccc(Br)c1,4.9%
3,Cc1cc(N2CCCC2)nc2ccc(NC(=S)NCCCOC(C)C)cc12,-3.8%
4,CCCCCC(=O)N/N=C/c1ccccc1[N+](=O)[O-],-6.7%
5,O=C(Cc1ccccc1F)NCC(c1ccco1)N1CCCCC1 (stereo not given),-5.8%
6,O=C(Cc1c(F)cccc1Cl)N1CCOCC1,-13.4%
7,COc1c(O)ccc(C2NC(=O)NC(C)=C2C(=O)Nc2ccccc2C)c1[N+](=O)[O-] (stereo not given),49.8%
8,O=C(O)C1CN(c2ncccc2[N+](=O)[O-])C1,26.1%
9,C#CC(CC)(CC)NC(=O)Nc1ccccc1C(=O)OC,64.6% (active)
10,N#Cc1c(N)n(CCNC(=O)c2ccccc2)c2nc3ccccc3nc12,24.7%
11,CCN(CC)Cc1cc(O)c(CN(CC)CC)cc1O,54.7% (active)
12,Cc1cc(Cl)ccc1OCCCC(=O)N1CCCCC1,-5.5%
13,COc1ccc(CNCC(O)(c2ccc(Cl)cc2)c2ccc(Cl)cc2)cc1,0%
14,CC1OC(OCC2OC(Oc3c(-c4ccc(O)cc4)oc4cc(O)cc(O)c4c3=O)C(O)C(O)C2O)C(O)C(O)C1O (stereo not given),16.6%
15,Cc1c(Br)c([N+](=O)[O-])nn1CC(=O)NCCc1c[nH]c2ccccc12,6.1%
16,C=CCNC(=S)Nc1cccc2ccccc12,14.3%
17,Fc1ccc(/C=N/N2CCOCC2)c(F)c1,8.8%
18,Cc1ccc2[nH]c3c(=O)n(CCN4CCNCC4)cnc3c2c1,24.5%
19,c1coc(C2=Nc3cccc4cccc(c34)N2)c1,63.6% (active)
20,CC(=O)Nc1cc(C(C)C)c(O)c(C(C)C)c1,6.7%
21,Cc1ccc2cccc(NC3OC(=O)c4ccccc43)c2n1 (stereo not given),59.9% (active)
22,Cn1cc(Br)c(C(=O)NN2C(=O)C3C4C=CC(C5CC45)C3C2=O)n1 (stereo not given),2.3%
23,COc1ccccc1Sc1nc(-c2ccccn2)ncc1OC,-3.1%
24,Cc1cc2cc(CCNC(=O)c3cccc([N+](=O)[O-])c3)c(=O)[nH]c2cc1C,-2.2%

row,Compound,inhibition
1,CC1(C)CC(=O)C(C2c3ccccc3S(=O)(=O)c3ccccc32)C(=O)C1,-5.8%
2,COc1cc(N2CCCC2)c(OC)cc1/C=C(/C#N)c1ccc(F)cc1,54.8% (active)
3,COc1ccc(NC(=S)Nc2cccc(Cl)c2)cc1OC,61.4% (active)
4,COc1ccc(N2CSC3=C(C#N)C(c4ccc(OC)c(OC)c4)CC(=O)N3C2)c(OC)c1 (stereo not given),-8.6%
5,Oc1ccc(Br)cc1C=Nc1ccc2[nH]ncc2c1,55.4% (active)
6,COc1ccc(/C=N/NC(=O)c2nn(-c3ccc(Cl)cc3)c(=O)c3c(N)scc23)cc1,41.9%
7,Cc1cccc(NCN2C(=O)C3C4C=CC(C4)C3C2=O)c1 (stereo not given),3.7%
8,O=C1c2ccccc2-c2onc3ccc(NCc4ccco4)c1c23,58.1% (active)
9,Cc1cc(N2CCN(C)CC2)nc2ccc(NC(=S)N3CCCCC3)cc12,53.5% (active)
10,O=C(Nc1cccc(NC(=O)c2cccs2)c1)c1cccnc1,50.8% (active)
11,CCOC(=O)C1=C(c2ccccc2)OC(N)=C(C#N)C1c1cccnc1 (stereo not given),11.6%
12,O=c1[nH]c2cc3c(cc2cc1CN(Cc1nnnn1CC1CCCO1)C1CCCCC1)OCO3 (stereo not given),5.5%
13,O=C1S/C(=C\c2ccc(N3CCOCC3)o2)C(=O)N1Cc1c(F)cccc1Cl,56.3% (active)
14,CC(=O)NC(CC(=O)NC12CC3CC(CC(C3)C1)C2)c1ccccc1 (stereo not given),1.3%
15,CC(C)C(c1nnnn1Cc1ccc(F)cc1)N1CCN(C2CCCC2)CC1 (stereo not given),3%
16,O=C(NC(=S)Nc1cccc2cccnc12)c1ccccc1,10%
17,Cc1ccc(C(=O)CC2(O)C(=O)N(C)c3ccccc32)s1 (stereo not given),9.4%
18,O=C(Cn1cnc2ccccc2c1=O)NCCC(=O)Nc1ccc2c(c1)OCCO2,-6.6%
19,CC(C)N1C(=O)S/C(=C/c2ccc3c(c2)n(C)c(=O)n3C)C1=O,7.6%
20,CCOC(=O)c1c(C)[nH]c2c1cc(O)c1ccccc12,61.2% (active)
21,O=C1C2C3C=CC(CC3)C2C(=O)N1/N=C/c1ccc(O)c(O)c1 (stereo not given),-11.1%
22,CCCCn1c(NC(=O)CC)c(C#N)c2nc3ccccc3nc21,13%
23,CC(C)CC(=O)Nc1ccc2nn(-c3ccccc3)nc2c1,26.4%
